# A selection: hits, their analogues and other compounds. The true share with any hit is near 32%.
# CYP2C19 inhib = human CYP2C19 inhibition; CYP2C19 Supersomes, luciferin-H EGE luminescence, 30 min; inhibition, % at 5 µM; 21% of 96,000 active;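 active means CYP2C19 inhibition above a set limit at 5 µM in the primary screen, cut at about 50% in these data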;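 further: plate controls were negative control wells for no effect and 2.5 mM tranylcypromine positive control for full effect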
# CYP2C9 inhib = human CYP2C9 inhibition; P11712; CYP2C9 Supersomes, luciferin-H conversion, luminescence; inhibition, % at 5 µM; 20% of 96,000 active; AID 777;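 active means blocking of liver enzyme CYP2C9 beyond about 50% at 5 µM, limit read from the data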
# Target sequence (P11712 whole entry, looked up): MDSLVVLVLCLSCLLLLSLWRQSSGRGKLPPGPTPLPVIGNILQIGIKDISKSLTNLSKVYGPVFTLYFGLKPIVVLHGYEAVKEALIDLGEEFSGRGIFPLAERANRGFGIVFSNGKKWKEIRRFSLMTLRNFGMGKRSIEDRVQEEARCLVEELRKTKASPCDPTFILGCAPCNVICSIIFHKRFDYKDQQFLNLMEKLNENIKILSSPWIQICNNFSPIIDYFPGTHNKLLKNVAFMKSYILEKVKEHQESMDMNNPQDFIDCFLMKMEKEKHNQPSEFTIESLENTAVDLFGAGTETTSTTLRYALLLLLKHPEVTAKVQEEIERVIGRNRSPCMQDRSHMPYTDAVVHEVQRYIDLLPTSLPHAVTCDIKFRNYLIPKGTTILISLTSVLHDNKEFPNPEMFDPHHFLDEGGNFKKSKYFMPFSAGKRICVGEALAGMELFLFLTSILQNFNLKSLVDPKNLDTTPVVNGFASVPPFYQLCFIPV
# CYP2C19 activ = increases human CYP2C19 enzyme activity; 96,000 tested, under 10 active; activation factor at 5 µM; AID 1025; P33261; recombinant CYP2C19, luciferin-H EGE luminescence; stronger effect = higher value; 0 = fully inhibited enzyme, 1 = untreated enzyme;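 active means activation factor of at least 2 at 5 µM in the primary screen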;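 further: 0 = wells with 2.5 mM tranylcypromine and 1 = vehicle-only wells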
# PostGolgi yeast = growth inhibition of a yeast mutant, post-Golgi transport screen; post-Golgi transport phenotypic cell assay; inhibition, % at 10 µM; 0.9% of 98,000 active;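 further: yeast cells grown in 1536-well plates; yeast grown about 18 h at 30C before absorbance read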
# PostGolgi ctrl = inhibits growth of the yeast control strain. efflux-deficient yeast background strain, growth absorbance A615, 16 h. inhibition, % at 10 µM. 5% of 98,000 active. AID 738
# CYP2C9 activ = CYP2C9 (human) activation; P11712; activation factor at 5 µM; AID 1024; recombinant CYP2C9, luciferin-H conversion, luminescence; stronger effect = higher value; factor 1 = untreated enzyme, 0 = blocked; 1.4% of 96,000 active;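 active means activation factor of 2 or more for CYP2C9 at a 5 µM dose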;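 further: 0 = sulfaphenazole-blocked wells and 1 = vehicle-only wells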
# * hit, by the source's call; x = no result given. Unless noted, no stated cut-off is given here; in the data, active means inhibition above about 30%; inactive means the rest.
SMILES,CYP2C19 inhib,CYP2C9 inhib,CYP2C19 activ,PostGolgi yeast,PostGolgi ctrl,CYP2C9 activ
C=CCn1c(SCC(=O)NC)nc2sc3c(c2c1=O)CCC3,38.8,58.8*,0.6,-6.1,-0.1,0.4
COc1ccc(CCNC(=S)Nc2cccc(C)c2C)cc1,57.8*,26.0,0.4,8.9,28.0,0.7
O=[N+]([O-])c1ccc(N/N=C/c2cn(-c3ccccc3)nc2-c2ccccc2)cc1,9.9,25.5,0.9,-6.1,29.4,0.7
CCc1nc(SCc2nc3ccccc3[nH]2)c2oc3ccccc3c2n1,99.9*,98.4*,0,0.6,69.0*,0
COc1ccc(CN/C(C)=C(/C#N)C(N)=O)cc1OC,11.5,6.2,0.9,10.3,3.4,0.9
N#Cc1ccc(CSc2nnc(Nc3ccccc3)s2)cc1,-9.3,-9.0,1.1,-8.4,-2.5,1.1
CS(=O)(=O)c1ccccc1COC(=O)Nc1ccc(Cl)cc1,69.4*,-1.4,0.3,2.3,13.9,1
OC(Cn1ccnc1)c1ccc(Cl)cc1Cl (stereo not drawn),98.9*,94.8*,0,76.5*,23.7,0.1
O=C(N=Nc1c(O)[nH]c2ccc(Br)cc12)c1ccccc1-n1cccc1,35.7,64.4*,0.6,1.8,36.5*,0.4
COc1ccccc1CNC(=O)C1CC(=O)N(c2ccc(C)c(C)c2)C1 (stereo not drawn),57.9*,-152.4,0.4,-10.0,0.5,2.5*
O=C(CCCCn1c(=O)c2ccccc2n(CC(=O)NC2CCCC2)c1=O)NCc1ccco1,18.5,61.9*,0.8,3.8,-3.8,0.4
C=CCn1c(SCC(=O)/C(C#N)=C(\C)N)nnc1C1CCCCC1,78.0*,-2.7,0.2,16.4,-1.5,1
O=C(Cn1ncc2c(=O)oc3ccccc3c21)N1CCc2ccccc2C1,x,x,x,-1.1,-16.0,x
C=CCN(CC=C)S(=O)(=O)c1ccc(NC(=S)NC(=O)Cc2ccc(OC)cc2)cc1,42.9,72.3*,0.6,-10.0,9.8,0.3
COc1ccc(NC(=S)NNC(=O)OC(C)(C)C)cc1OC,12.1,-1.1,0.9,-9.1,-1.6,1
COCCOC(=O)c1c(C)nc(SCC(=O)Nc2ccc(OC)cc2)c(C#N)c1-c1ccco1,7.8,54.0*,0.9,-7.8,5.5,0.5
CN(C)C(CNS(=O)(=O)c1ccc(Cl)cc1)c1cccnc1 (stereo not drawn),51.8*,16.1,0.5,-8.4,8.4,0.8
COc1cc(/C=N/c2oc(-c3ccccc3)cc2C#N)ccc1O,-9.1,8.6,1.1,14.7,18.9,0.9
CCS(=O)(=O)NC(C)C(c1cccs1)N1CCN(c2ccc(F)cc2)CC1 (stereo not drawn),36.2,18.9,0.6,11.8,8.8,0.8
COc1cc(C(=O)NCCC(=O)NC2CCCCCCC2)cc(OC)c1OC,82.7*,37.4,0.2,-1.1,-2.9,0.6
CC(C)Oc1ccccc1-c1nc(SCC(=O)O)n[nH]1,-1.5,-6.8,1,-5.7,7.1,1.1
Cc1ccnc(NC2(C(F)(F)F)N=C(c3ccccc3)NC2=O)c1 (stereo not drawn),10.1,-2.1,0.9,5.0,5.8,1
CCC(=NCCN1CCNCC1)C1=C(O)CC(C)(C)CC1=O,-17.5,-21.9,1.2,-4.9,2.9,1.2
CN=C(NC)SC1CC(=O)N(c2ccccc2)C1=O (stereo not drawn),11.1,-36.7,0.9,4.6,1.3,1.4
CC(C)NC(=O)c1ccccc1NC(=O)CN(c1ccc2c(c1)OCO2)S(C)(=O)=O,45.2,82.3*,0.5,-3.6,-2.0,0.2
SMILES,CYP2C19 inhib,CYP2C9 inhib,CYP2C19 activ,PostGolgi yeast,PostGolgi ctrl,CYP2C9 activ
Cc1ccc(SCc2noc(C(=O)NCC3CCCO3)c2C(=O)O)cc1C (stereo not drawn),16.3,45.5,0.8,0.2,21.8,0.5
CCC(C)NS(=O)(=O)c1ccc(OCC(=O)Nc2ccc3c(c2)OCCO3)cc1 (stereo not drawn),40.3,60.0*,0.6,-9.0,0.0,0.4
COc1cccc(C(=O)Nc2nc(-c3ccc4c(c3)OCO4)cs2)c1,15.4,47.8,0.8,-3.4,2.3,0.5
COc1ccc(C)cc1NC(=O)CSc1nnc(COc2ccc(C)cc2)n1Cc1ccco1,6.1,10.1,0.9,-2.8,26.4,0.9
CCn1nc(C(=O)N2CCc3ccccc3C2)c2ccccc2c1=O,65.5*,69.4*,0.3,-7.6,5.8,0.3
CSCCC(NC(=O)c1ccccc1)c1nc(-c2ccccc2)no1 (stereo not drawn),-2.6,12.5,1,12.5,-0.8,0.9
N#C/C(=C/c1ccc(N2CCOCC2)c([N+](=O)[O-])c1)C(N)=O,17.6,20.7,0.8,8.5,-8.4,0.8
O=C(Nc1ncccc1O)c1cccc(S(=O)(=O)N2CCc3ccccc32)c1,71.6*,75.4*,0.3,-5.2,33.8*,0.2
O=C(CCN1C(=O)c2cccnc2C1=O)NC1CCCCCC1,-3.1,-17.0,1,2.4,0.2,1.2
Cc1nc2ccccc2n1C1CC(=O)N(Cc2ccccc2)C1=O (stereo not drawn),30.9,31.8,0.7,-2.7,-1.7,0.7
CCOC(=O)c1cccc(NC(=O)CCc2nc(-c3ccc(C)cc3)no2)c1,21.8,29.4,0.8,-7.8,-4.7,0.7
O=C1c2ccccc2C(=O)N1c1ccc(-c2nc3ccccc3o2)cc1,-12.1,-6.1,1.1,-1.6,2.6,1.1
CN1CCN(CCC(=O)Nc2ccc(OCc3ccccc3)cc2)CC1,-19.3,-14.7,1.2,1.9,12.3,1.1
COc1ccc2c(c1)CCc1c(C(=O)NCc3ccc(F)cc3)noc1-2,-16.5,0.1,1.2,-3.5,4.7,1
Cc1cc2cc(CN(Cc3ccc4c(c3)OCO4)C(=O)c3cnccn3)c3nnnn3c2cc1C,60.6*,63.2*,0.4,-3.3,7.8,0.4
Cc1ccc(C)n1-c1ccc(N2CCOCC2)nc1,17.1,9.3,0.8,0.5,-7.8,0.9
c1ccc(CCc2nc(-c3ccc(-n4cccc4)cc3)no2)cc1,-10.9,0.5,1.1,-6.0,22.2,1
COc1cc(C(=O)NCCOc2ccccc2)c(Br)c(OC)c1OC,65.2*,21.1,0.3,5.1,6.4,0.8
Nc1nonc1-c1nc2ccccc2n1CC(=O)N1CCN(c2ccc(F)cc2)CC1,21.0,12.3,0.8,-4.8,4.5,0.9
CSC1=NCCN1C(=O)Cc1cccs1,2.0,-1.5,1,-2.9,2.6,1
C=CCN(C(=O)CNC(=O)c1ccco1)C(C(=O)NC1CCCCC1)c1ccccc1F (stereo not drawn),34.8,29.6,0.7,-0.5,5.9,0.7
CCOc1cc(C(=O)N(C)c2ccccc2)cc(OCC)c1OCC,57.2*,21.5,0.4,7.2,2.4,0.8
Cc1ccc2c(c1)c1c3n2CC(=C2C(=O)OC(C)(C)OC2=O)NC3CCC1 (stereo not drawn),40.3,81.0*,0.6,10.1,51.0*,0.2
Cc1ccccc1NS(=O)(=O)c1ccc(NC(=O)CSCc2ccc(Br)cc2)cc1,11.8,11.9,0.9,96.0*,91.5*,0.9

# Source: PubChem (several laboratories)
